Measurements as given in PubChem BioAssay AID1159580 (chemical genetic matrix, 2015).
Among all 5,500 compounds or so, about 2,000 (36%) were called active. About 18% were inconclusive and are not listed. Rule as the data show it: active = normalized growth mostly below about 0.91 (no sharp cut-off); inconclusive = no clear call, values can overlap the other calls; inactive = mostly above about 0.92. The list shows a part of the results.

Assay: chemical genetic growth profiling, strain panel (AID 1159580);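 also: tested at 20 µM; growth read once vehicle control cultures reached saturation at 30 °C; 1 = growth at the plate median or of vehicle wells; lower values mean less growth of the strain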
Details: growth OD

Measured: normalized growth

CC(C)(C)NCC(O)c1cc(Cl)c(N)c(Cl)c1 (centres undefined)
inactive: S. cerevisiae deletion strains, locus YJR043C, strain POL32, stronger effect = lower value 1.01 | S. cerevisiae deletion strains, locus YJR075W, strain HOC1, stronger effect = lower value 1.01 | S. cerevisiae deletion strains, locus YKL009W, strain mrt4, stronger effect = lower value 1 | S. cerevisiae deletion strains, locus YKL068W, stronger effect = lower value 1 | S. cerevisiae deletion strains, locus YKL085W, strain MDH1 (second series), stronger effect = lower value 1.01 | S. cerevisiae deletion strains, locus YKL085W, strain MDH1, stronger effect = lower value 1.01 | S. cerevisiae deletion strains, locus YKL160W, strain elf1, stronger effect = lower value 0.998 | S. cerevisiae deletion strains, locus YKL190W, strain CNB1, stronger effect = lower value 1 | S. cerevisiae deletion strains, locus YKR001C, strain vps1, stronger effect = lower value 1.01 | S. cerevisiae deletion strains, locus YKR026C, strain gcn3, stronger effect = lower value 0.999 | S. cerevisiae deletion strains, locus YKR091W, strain srl3, stronger effect = lower value 1 | S. cerevisiae deletion strains, locus YLL001W, strain dnm1, stronger effect = lower value 0.983 | S. cerevisiae deletion strains, locus YLL026W, stronger effect = lower value 0.992 | S. cerevisiae deletion strains, locus YLL041C, strain sdh2, stronger effect = lower value 1 | S. cerevisiae deletion strains, locus YLR027C, strain aat2, stronger effect = lower value 0.999 | S. cerevisiae deletion strains, locus YLR039C, strain RIC1, stronger effect = lower value 1.02 | S. cerevisiae deletion strains, locus YLR058C, strain SHM2, stronger effect = lower value 1.02 | S. cerevisiae deletion strains, locus YLR102C, strain apc9, stronger effect = lower value 0.992 | S. cerevisiae deletion strains, locus YLR221C, strain rsa3, stronger effect = lower value 1 | S. cerevisiae deletion strains, locus YLR258W, strain gsy2, stronger effect = lower value 0.993 | S. cerevisiae deletion strains, locus YLR262C, strain YPT6 (second series), stronger effect = lower value 0.999 | S. cerevisiae deletion strains, locus YLR262C, strain YPT6, stronger effect = lower value 1.05 | S. cerevisiae deletion strains, locus YLR268W, strain sec22, stronger effect = lower value 0.977 | S. cerevisiae deletion strains, locus YLR320W, strain mms22, stronger effect = lower value 0.996 | S. cerevisiae deletion strains, locus YLR330W, strain CHS5, stronger effect = lower value 1.01 | S. cerevisiae deletion strains, locus YLR342W, strain FKS1 (second series), stronger effect = lower value 1.02 | S. cerevisiae deletion strains, locus YLR342W, strain FKS1, stronger effect = lower value 1 | S. cerevisiae deletion strains, locus YLR357W, strain rsc2, stronger effect = lower value 1 | S. cerevisiae deletion strains, locus YLR370C, strain arc18, stronger effect = lower value 1 | S. cerevisiae deletion strains, locus YLR371W, strain rom2, stronger effect = lower value 0.991 | S. cerevisiae deletion strains, locus YLR384C, strain iki3, stronger effect = lower value 1 | S. cerevisiae deletion strains, locus YLR418C, strain cdc73, stronger effect = lower value 0.976 | S. cerevisiae deletion strains, locus YML016C, strain PPZ1, stronger effect = lower value 1.01 | S. cerevisiae deletion strains, locus YML032C, strain rad52, stronger effect = lower value 0.992 | S. cerevisiae deletion strains, locus YML120C, strain ndi1, stronger effect = lower value 1.01 | S. cerevisiae deletion strains, locus YML124C, strain tub3, stronger effect = lower value 0.999 | S. cerevisiae deletion strains, locus YMR058W, strain fet3, stronger effect = lower value 0.998 | S. cerevisiae deletion strains, locus YMR078C, strain ctf18, stronger effect = lower value 1 | S. cerevisiae deletion strains, locus YMR125W, strain sto1, stronger effect = lower value 0.99 | S. cerevisiae deletion strains, locus YMR129W, stronger effect = lower value 1.01 | S. cerevisiae deletion strains, locus YMR205C, strain PFK2, stronger effect = lower value 0.982 | S. cerevisiae deletion strains, locus YMR223W, strain ubp8, stronger effect = lower value 1 | S. cerevisiae deletion strains, locus YMR231W, strain pep5, stronger effect = lower value 1 | S. cerevisiae deletion strains, locus YMR263W, strain SAP30, stronger effect = lower value 1.01 | S. cerevisiae deletion strains, locus YMR307W, strain GAS1, stronger effect = lower value 0.995 | S. cerevisiae deletion strains, locus YNL067W, strain RPL9B, stronger effect = lower value 1.01 | S. cerevisiae deletion strains, locus YNL071W, strain lat1, stronger effect = lower value 1 | S. cerevisiae deletion strains, locus YNL128W, strain TEP1, stronger effect = lower value 1.02 | S. cerevisiae deletion strains, locus YNL153C, strain GIM3, stronger effect = lower value 1 | S. cerevisiae deletion strains, locus YNL209W, strain ssb2, stronger effect = lower value 1.01 | S. cerevisiae deletion strains, locus YNL233W, strain BNI4, stronger effect = lower value 1.01 | S. cerevisiae deletion strains, locus YNL248C, strain rpa49, stronger effect = lower value 1 | S. cerevisiae deletion strains, locus YNL250W, strain rad50, stronger effect = lower value 0.989 | S. cerevisiae deletion strains, locus YNL271C, strain bni1, stronger effect = lower value 0.99 | S. cerevisiae deletion strains, locus YNL298W, strain CLA4, stronger effect = lower value 0.992 | S. cerevisiae deletion strains, locus YNL307C, strain MCK1, stronger effect = lower value 0.996 | S. cerevisiae deletion strains, locus YNL322C, strain KRE1 (second series), stronger effect = lower value 0.997 | S. cerevisiae deletion strains, locus YNL322C, strain KRE1, stronger effect = lower value 1.01 | S. cerevisiae deletion strains, locus YNR049C, strain mso1, stronger effect = lower value 0.997 | S. cerevisiae deletion strains, locus YNR052C, strain pop2, stronger effect = lower value 1 | S. cerevisiae deletion strains, locus YOL006C, strain TOP1, stronger effect = lower value 1.05 | S. cerevisiae deletion strains, locus YOL012C, strain htz1 1.23 | S. cerevisiae deletion strains, locus YOL147C, strain pex11, stronger effect = lower value 1 | S. cerevisiae deletion strains, locus YOR001W, strain rrp6, stronger effect = lower value 0.99 | S. cerevisiae deletion strains, locus YOR061W, strain CKA2, stronger effect = lower value 1.01 | S. cerevisiae deletion strains, locus YOR069W, strain VPS5, stronger effect = lower value 1.01 | S. cerevisiae deletion strains, locus YOR070C, strain gyp1, stronger effect = lower value 0.994 | S. cerevisiae deletion strains, locus YOR080W, strain dia2, stronger effect = lower value 0.998 | S. cerevisiae deletion strains, locus YOR083W, strain WHI5, stronger effect = lower value 1 | S. cerevisiae deletion strains, locus YOR106W, strain vam3, stronger effect = lower value 0.996 | S. cerevisiae deletion strains, locus YOR136W, strain idh2, stronger effect = lower value 0.991 | S. cerevisiae deletion strains, locus YOR144C, strain elg1, stronger effect = lower value 0.999 | S. cerevisiae deletion strains, locus YOR184W, strain ser1, stronger effect = lower value 1 | S. cerevisiae deletion strains, locus YOR265W, strain rbl2, stronger effect = lower value 1 | S. cerevisiae deletion strains, locus YOR270C, strain vph1, stronger effect = lower value 0.958 | S. cerevisiae deletion strains, locus YOR290C, strain snf2, stronger effect = lower value 0.971 | S. cerevisiae deletion strains, locus YOR316C, strain cot1, stronger effect = lower value 1 | S. cerevisiae deletion strains, locus YPL051W, strain arl3, stronger effect = lower value 0.995 | S. cerevisiae deletion strains, locus YPL055C, strain LGE1, stronger effect = lower value 0.993 | S. cerevisiae deletion strains, locus YPL078C, strain atp4, stronger effect = lower value 0.991 | S. cerevisiae deletion strains, locus YPL106C, strain sse1, stronger effect = lower value 0.985 | S. cerevisiae deletion strains, locus YPL240C, strain hsp82, stronger effect = lower value 1.01 | S. cerevisiae deletion strains, locus YPL241C, strain CIN2, stronger effect = lower value 1 | S. cerevisiae deletion strains, locus YPR119W, strain clb2, stronger effect = lower value 0.999 | S. cerevisiae deletion strains, locus YPR141C, strain kar3, stronger effect = lower value 0.996 | S. cerevisiae deletion strains, locus YPR163C, strain tif3, stronger effect = lower value 0.999 | S. cerevisiae deletion strains, locus YPR167C, strain met16, stronger effect = lower value 0.994 | S. cerevisiae deletion strains, strain wtn01, stronger effect = lower value 0.971 | S. cerevisiae strains, strain wild type, stronger effect = lower value 1
